The record followed here is PubChem BioAssay (NCATS).

Results filed as inconclusive are left out. A number with no mark means an inactive call. Calls of active or inactive are those of the source. Calls come from the whole dose curve; as a rule, active = well fitted cell-killing curve with a large enough effect; inconclusive = small, poorly fitted or top-dose-only effect, or effect the other way; inactive = no such curve, though single readings can be large or run the other way.

Test [1] in a line: Viability qHTS for spleen associated tyrosine kinase inhibitor (SYKi) naive MV4-11 cells (AID 1963823). Note: nearly all actives have a fitted effect of over 40% in size. The essentials:
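qHTS, SYK inhibitor-naive MV4-11; 500 cells/well; 72 hr compound exposure, 37 C; CellTiter-Glo added, 10 min RT; luminescence read.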
A general note: qHTS replaces the single test concentration by a dilution series.

Test [2] can be described thus: Viability qHTS for spleen associated tyrosine kinase inhibitor (SYKi) drug resistant MV4-11 cells (AID 1963824). Note: nearly all actives have a fitted effect of over 35% in size. The method in brief:
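CellTiter-Glo luminescence, read 10 min after reagent addition, reports viability after a 72 hr compound exposure. Cells are an MV4-11 line made resistant to SYK inhibition, seeded at 500 per well onto compound-containing plates.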
Potency is the fitted concentration of half-maximal effect.

With `CC(=O)c1ccc2c(c1)C(O)C(C(C)(C)O)O2` (centres undefined), the Potency result in test [1] and in test [2] was “inactive” throughout.
Take `C[C@]12CCC(=O)C=C1[C@@H](O)C[C@@H]1[C@@H]2[C@@H](O)C[C@@]2(C)[C@H]1CC[C@]2(O)C(=O)CO`: the Potency entry in test [1] and in test [2] was “inactive” in each case.
For the compound `CC(=O)O[C@@H](C[C@@H]1C=C(C)C(=O)O1)[C@H](C)[C@H]1CCC2[C@@]3(C)CC[C@H](O[C@@H]4O[C@H](CO)[C@@H](O)[C@H](O)[C@H]4O[C@@H]4O[C@@H](C)[C@H](O)[C@@H](O)[C@H]4O)C(C)(C)C3CC[C@@]2(C)[C@@]12COC(=O)C2` (some centres undefined), the viability (% of control) in test [1] was 81.6% [at 9.25 µM]. For the same compound, the viability, % of control in test [2] was 89.9% [at 9.25 µM].
For the compound `CC1C(O)C(O)C2C(C(=O)OCCc3ccc(O)cc3)=COC(O[C@@H]3O[C@H](CO)[C@@H](O)[C@H](O)[C@H]3O)C12` (some centres undefined), the Potency result in test [1] and in test [2] was “inactive” in each case.
Consider `O=S(=O)(NCC1CC1)c1ccc(Nc2nccc(N3CCCc4cc(O)ccc43)n2)cc1`, for which the results for the Potency in test [1] and in test [2] were 146 nM (active) and 206 nM (active), respectively.
The like results for `C=C1CC2C3(C)C=CC(=O)OC(C)(C)C3CC(OC(C)=O)C2(C)C2C(=O)OC(C)C(=O)C12C` (centres undefined) were, in that order, “inactive” and “inactive”.
The like results for `CC[C@@H]([C@H](C)O)n1ncn(-c2ccc(N3CCN(c4ccc(OC[C@@H]5CO[C@@](Cn6cncn6)(c6ccc(F)cc6F)C5)cc4)CC3)cc2)c1=O` were, in that order, 11900 nM (active) and 6680 nM (active).
As to `C=C1/C(=C/C=C2\CCC[C@]3(C)[C@@H]([C@H](C)/C=C/[C@H](O)C4CC4)CC[C@@H]23)C[C@@H](O)C[C@@H]1O`, the values for the Potency in test [1] and in test [2] were 32.6 nM (active) and 731 nM (active), respectively.
For `C[C@]1(O)CC[C@@H]2C(C(=O)O)=CO[C@@H](O[C@@H]3O[C@H](COC(=O)c4ccc(O)cc4)[C@@H](O)[C@H](O)[C@H]3O)[C@@H]21`, the Potency result in test [1] and in test [2] was “inactive” throughout.
Consider `C/C=C1/[C@H](O[C@@H]2O[C@H](CO)[C@@H](O)[C@H](O)[C@H]2O)OC=C(C(=O)OC)[C@H]1CC(=O)O[C@@H]1O[C@H](CO)[C@@H](O)[C@H](O)[C@H]1O`, for which the Potency entry in test [1] and in test [2] was “inactive” throughout.
For `O=C(Nc1ccc(-c2ccc(Cl)c(Cl)c2)cc1)C1=C(O)c2ccccc2S(=O)(=O)N1`, the results for the Potency in test [1] and in test [2] were 20600 nM (active) and 23100 nM (active), respectively.
As to `CC1=CC(=O)CC(C)(C)C1CCC(C)O[C@@H]1O[C@H](CO[C@@H]2OC[C@@H](O)[C@H](O)[C@H]2O)[C@@H](O)[C@H](O)[C@H]1O` (some centres undefined), the Potency entry in test [1] and in test [2] was “inactive” in each case.
On to `CCCOc1ccc(-c2nc(OC)c3ccccc3n2)cc1`, for which the Potency result in test [1] and in test [2] was “inactive” in each case.
In the case of `CC[N+]1(C/C2=C/CCCCCC2)CCC(NC(=O)C2c3cc(Cl)ccc3Oc3ccc(Cl)cc32)CC1` (centres undefined), the Potency was 6510 nM (active) in test [1] and 3660 nM (active) in test [2].
On to `CO[C@H]1C=C2C(CC[C@H](O[C@@H]3O[C@H](CO)[C@@H](O)[C@@H](O)[C@H]3O)C2(C)C)[C@]2(C)CC[C@]3(C)C([C@H](C)C(O)C(C=C(C)C)O[C@@H]4O[C@H](CO)[C@@H](O)[C@@H](O)[C@H]4O)CC[C@@]3(C)C12` (some centres undefined), for which the viability (% of control) in test [1] was 86.9% [at 9.25 µM]. For the same compound, the viability, % of control in test [2] was 90.7% [at 9.25 µM].
Take `COC1=CC(=O)O[C@@H](/C=C/c2ccccc2)[C@@H]1O`: the Potency result in test [1] and in test [2] was “inactive” each time.
As for `CC1CC2(O)OC(=O)C3=C2C(CCC3)[C@@]12C[C@@H](c1ccoc1)OC2=O` (some centres undefined), the Potency in test [1] was 321 nM (active). For the same compound, the Potency result in test [2] was “inactive”.
For `Cc1nc2c(O)cccc2c(=O)[nH]1`, in that order: “inactive” and “inactive”.
For the compound `C/C=C(\C)C(=O)OC[C@H]1O[C@@H](O[C@H]2[C@@H](O[C@H]3O[C@H](COC(=O)/C(C)=C/C)[C@@H](O)[C@H](O)[C@H]3O[C@@H]3O[C@H](COC(=O)/C(C)=C/C)[C@@H](O)[C@H](OC(=O)/C(C)=C/C)[C@H]3O)O[C@H](COC(=O)/C(C)=C/C)[C@@H](O)[C@@H]2O)[C@H](O)[C@@H](O)[C@@H]1O`, the viability (% of control) in test [1] is 68.7% [at 9.25 µM]. The viability, % of control in test [2] was 65.9% [at 9.25 µM].
As to `C/C1=C/CCC2=CC(OC2=O)C(C)(C)/C=C/C1=O` (centres undefined), the Potency in test [1] and in test [2] was 517 nM (active) throughout.
As to `OCC1OC(Oc2cc(O)cc(/C=C/c3ccc(O)cc3)c2)C(O)C(O)C1O` (centres undefined), the Potency entry in test [1] and in test [2] was “inactive” throughout.
Turning to `CC(=O)N[C@H]1[C@H](O[C@H]2CC[C@@]3(C)C(CC[C@]4(C)C3CC=C3[C@@H]5CC(C)(C)CC[C@]5(C(=O)OC5OCC(O)C(O)C5O)CC[C@]34C)C2(C)C)O[C@H](COC2OC(C)C(O)C(OC3OC(C)C(O)C(O)C3O)C2O)[C@@H](O)[C@@H]1O` (some centres undefined), the viability (% of control) in test [1] is 83.4% [at 9.25 µM]. The viability, % of control in test [2] is 87% [at 9.25 µM].
